NPSR antag: neuropeptide S receptor (human) antagonism, cAMP; Q6W5P4; CHO-NPSR cells, cAMP TR-FRET, antagonist mode; Potency, µM (series often up to 38.3 µM), for the others: at the highest dose activity change, negative = inhibition, most hits filed as inhibitors; 220,000 tested, 1% active; AID 1461; also: potency is read from the fitted curve at half-maximal effect; % is scaled to controls: 0 for no effect and ±100 for the full control effect; nearly all actives have a fitted effect of over 50% in size
ALOX12 inhib: blocks human 12-lipoxygenase activity; purified 12-hLO, xylenol orange hydroperoxide absorbance; 150,000 tested, 0.12% active; Potency, µM (doses to about 57.1 µM), without a hit: top-dose activity change, negative = inhibition, actives largely listed as inhibitors; AID 1452; P18054; also: potency is read from the fitted curve at half-maximal effect; % is scaled to controls: 0 for no effect and ±100 for the full control effect; nearly all actives have a fitted effect of over 55% in size
Target sequence (P18054 whole entry, looked up): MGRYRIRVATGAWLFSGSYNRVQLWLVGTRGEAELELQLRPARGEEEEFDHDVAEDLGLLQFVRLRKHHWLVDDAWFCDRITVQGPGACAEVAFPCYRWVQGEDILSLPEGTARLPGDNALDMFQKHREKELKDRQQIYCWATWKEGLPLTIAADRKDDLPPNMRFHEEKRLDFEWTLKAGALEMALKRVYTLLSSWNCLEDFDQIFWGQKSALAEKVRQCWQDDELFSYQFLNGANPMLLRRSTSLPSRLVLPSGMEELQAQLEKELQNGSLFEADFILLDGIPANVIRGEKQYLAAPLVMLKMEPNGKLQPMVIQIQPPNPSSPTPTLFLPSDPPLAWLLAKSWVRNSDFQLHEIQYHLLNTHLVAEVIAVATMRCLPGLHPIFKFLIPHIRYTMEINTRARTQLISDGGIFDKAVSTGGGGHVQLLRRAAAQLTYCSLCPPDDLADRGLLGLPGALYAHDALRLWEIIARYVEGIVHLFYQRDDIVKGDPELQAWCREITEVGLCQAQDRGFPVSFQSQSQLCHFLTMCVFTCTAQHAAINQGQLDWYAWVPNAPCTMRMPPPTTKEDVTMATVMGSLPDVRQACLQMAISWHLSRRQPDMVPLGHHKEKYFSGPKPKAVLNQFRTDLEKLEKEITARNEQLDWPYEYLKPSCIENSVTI
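Hydroperoxide output read as Fe(III)-xylenol orange absorbance, 573-to-405 nm ratio, after 30 min reaction with 40 uM arachidonic acid. Enzyme: 150 nM purified human 12hLO, 15 min compound preincubation; 25 mM Hepes pH 7.0, room temperature.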
HTT ATP protect: protects HTT-Q103 PC12 cells, measured by ATP. PC12 HTT-Q103 induced, cytoprotection, ATP luminescence, 40 h. Potency, µM (titrated, usually from 56.4 µM), without a hit: cytoprotection (ATP increase), usual class: activators. 230,000 tested, 0.14% active. AID 1471; also: potency is read from the fitted curve at half-maximal effect; % of control where 0% means no effect; nearly all actives have a fitted effect of over 45% in size
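Stable PC12 Q103-GFP cells in serum-supplemented, phenol red-free DMEM; induction by tebufenozide at 100 nM final; compound dose series; cell viability quantified luminescently from ATP.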
IMPase cell inh: cell-permeable inhibitors of inositol monophosphatase (IMPase); CHO-M1 cells, IP1 accumulation, HTRF TR-FRET ratio; inhibition (IP1 accumulation), % at 46.1 µM; 120,000 tested, under 10 active; AID 901; active = well fitted curve in the direction sought with a large enough effect in the signal ratio, not every such curve was filed as active; inconclusive = small, poorly fitted or top-dose-only effect, or a change in a side signal; inactive = no such curve, though single readings can be large or run the other way; the % refers to the signal ratio;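 also: cells stimulated with carbachol in lithium chloride buffer; plate controls were DMSO basal wells for no effect and reference inhibitor wells for full effect; higher means more IMPase inhibition seen as more IP1 and lower FRET ratio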
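Elevated IP1 in lysates lowers TR-FRET signal (665/620 ratio and 620 channel reported). Cells were CHO-M1, given carbachol (50 uM as added) plus 50mM LiCl, pH 7.4, 30 min, 37C; compounds titrated up to 46 uM; AC50 by Hill equation.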
HTT aggregate: mutant huntingtin aggregation inhibition; PC12 HttQ103-GFP aggregates, Acumen cytometry, 40 h; 220,000 tested, 1.1% active; Potency, µM (series often up to 46.1 µM), inactives show top-dose activity change, negative = inhibition, most hits filed as inhibitors; AID 1688; also: potency is read from the fitted curve at half-maximal effect; % is scaled to controls: 0 for no effect and ±100 for the full control effect; nearly all actives have a fitted effect of over 60% in size
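Quantitative HTS on tebufenozide-induced (100 nM) PC12 cells stably expressing polyQ103 Huntingtin exon 1–GFP. Reduction of bright GFP aggregates, detected by laser scanning cytometry after lysis, identified actives across the titration.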
PNC inhibitor: inhibitors of perinucleolar compartment assembly. AID 2417. PC3M PTB-GFP, PNC prevalence imaging, 16 h; active compounds read low. 140,000 tested, 3.1% active. activity change (PNC), negative = inhibition, % at 10 µM;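 active = readout at or below -70, meaning at least 70% loss of cells showing the perinucleolar compartment, a nuclear body marking cancer cells; inconclusive = readout between -30 and a set limit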;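 also: plate controls were DMSO wells for no effect and camptothecin positive control wells for full effect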
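Compounds are pinned in duplicate onto adhered PC3M cells stably expressing GFP-tagged PTB and incubated 16 h at 37 C. Cells are then fixed, nuclei stained with Hoechst, and PNC-positive cells counted.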
Active calls of the source: *; ? = inconclusive; . = no result given; [ ] = remark or other dose. Only some compounds are listed: those with a hit (about 3.3% of all), similar ones and a draw of the others. Unless noted, calls follow the shape of the dose curve; as a rule, active = well fitted curve in the direction sought with a large enough effect; inconclusive = small, poorly fitted or top-dose-only effect, or another doubt; inactive = no such curve, though single readings can be large; an effect the other way counts as inactive or inconclusive.

SMILES	NPSR antag	ALOX12 inhib	HTT ATP protect	IMPase cell inh	HTT aggregate	PNC inhibitor
CCOc1cc(CNc2ccccc2)cc(Br)c1OCC(=O)NC(C)(C)C	?	-3%	-33%	9	35µM*	-29
O=[N+]([O-])c1ccc(Nc2c3ccccc3nc3ccccc23)cc1	6.3µM*	.	-123%	.	?	.
O=C1C(NS(=O)(=O)c2cccs2)=C(N2CCN(c3cccc(C(F)(F)F)c3)CC2)C(=O)c2ccccc21	10µM*	-3%	-38%	5	?	?
COc1ccccc1-c1nnc2sc(COc3ccc(Cl)cc3Cl)nn12	?	-4%	-14%	5	?	54
Cc1c(NC(=O)C(C)OC(=O)c2sc3ccccc3c2Cl)c(=O)n(-c2ccccc2)n1C (stereo not drawn)	-9%	-2%	-64%[10 µM]	.	?	-116*
CC1(C)CC(=O)C=C(NC2=CC3OC(c4ccccc4)OCC3OC2=O)C1 (stereo not drawn)	2.5µM*	6%	.	.	?	8
CC[C@H](C)[C@@H](NC(=O)O[C@@H]1Cc2cc(OC)ccc2O[C@H]1c1cccc(OC)c1)C(=O)OC	.	.	-30%	.	.	.
CCN(CC)c1ccc(N=Cc2c(C)[nH]c3ccccc23)cc1	-39%	-2%	.	.	11µM*	?
O=C1/C(=C\c2ccc(-c3ccccc3[N+](=O)[O-])o2)C(c2ccccc2)=NN1c1ccccc1	-16%	-1%	3%[10 µM]	1	?	-86*
Cc1cc(C)nc(SCc2ccc(F)cc2)n1	-22%	.	3.2µM*	.	?	.
COc1ccccc1NC(=O)c1c(C)oc2c1CCCC2	-36%	0%	-9%[10 µM]	-7	-14%	-114*
Cn1c(=O)c2c(ncn2CCSS(=O)(=O)O)n(C)c1=O	.	5%[11.4 µM]	8%[10 µM]	.	.	.
NC(=O)CC[C@H](NC(=O)c1ccc(F)cc1)C(=O)OCC(=O)Nc1c(F)c(F)c(F)c(F)c1F	7%	2%	-4%[0.074 µM]	.	7%	-92*
CCOC(=O)c1sc(S(C)(=O)=O)c2c1CCc1conc1-2	19%	.	10%[10 µM]	.	-7%[9.22 µM]	.
CCN(CC)CC(O)COc1ccccc1C(=O)CCc1ccccc1 (stereo not drawn)	15%[46.1 µM]	7%	7%	25	12%	-86*
CCOc1ccc(S(=O)(=O)Nc2ccccc2C(=O)Nc2ccccc2N2CCOCC2)cc1	-8%[46.1 µM]	-4%	-9%[10 µM]	-5	12%	?
c1cncc(CSc2ncnc3nc[nH]c23)c1	.	1%[11.4 µM]	-19%[10 µM]	.	.	.
Cc1c(C)[n+](=O)c2c(n1[O-])CCC2	5%[7.67 µM]	-2%	14%	1	-13%	-28
CCOc1ccc(CN(C)C(=O)CCl)cc1	-14%	.	9%[10 µM]	.	-1%[9.22 µM]	.
COC(=O)C1(C)C=C2C(=C(c3ccccc3)C(=O)C2C)CN1 (stereo not drawn)	.	-3%	-37%	.	.	.
O=c1[nH]c(=O)c2[nH]c(=O)[nH]c2[nH]1	.	.	12%	.	7%	.
CN1CCN(C2CC(=O)N(c3ccc4c(c3)OCCO4)C2=O)CC1 (stereo not drawn)	4%[46.1 µM]	0%	5%	4	-1%	23
Cc1nc2cnc(N3CCOCC3)nc2n(CCc2ccccc2)c1=O	.	.	-88%	.	.	.
O=C(NNC(=S)Nc1ccccc1)C1CCCCC1	3%	.	-34%	.	3%	.
COc1ccc(-n2c(=O)c(-c3cccs3)nc3cnc(N4CCN(C)CC4)nc32)cc1	.	.	5%	.	.	.
CCOC(=O)N1CCN(C(=O)c2ccc(OCC)cc2)CC1	-21%	.	12%[10 µM]	.	20%[9.22 µM]	.
Cc1ccc(-n2cc(CN3CCN(C(=O)c4ncn[nH]4)CC3)c(-c3ccc(F)cc3)n2)cc1	?	.	3%[10 µM]	.	14%[9.22 µM]	.
Cc1ccccc1-c1cc(C(=O)Nc2sc(C(=O)OC(C)C)c(C)c2C#N)c2ccccc2n1	-18%[46.1 µM]	-13%	-38%	12	4.5µM*	?
O=C(/C=C/c1ccccc1)NNC1=NS(=O)(=O)c2ccccc21	-7%	.	16%[10 µM]	.	9%[9.22 µM]	.
CCc1cccc(C)c1NC(=O)c1cc(C)oc1C	-8%[46.1 µM]	2%	1%[0.074 µM]	9	1.3µM*	2

Compound activity (PubChem)
